Laboratory results from PubChem BioAssay AID651551 (Sanford-Burnham Center for Chemical Genomics, 2012).

Assay: GAPDH versus PEG-3 reporter suppression – cell-based, luminescence, counter-screen for PEG-3 promoter inhibitor project, SAR follow-up (AID 651551)
Conditions: HeLa PEG-Prom / GAPDH luciferase reporter, 6 or 24 h, run 2, 24 h; at 99 µM (top of the series)

SMILES	inhibition % (higher = more inhibition) [%]
CCCn1nc(C(=O)Nc2nc(-c3ccncc3)cs2)c2ccccc2c1=O	72
Cc1nc(NC(=O)c2ccccc2)sc1-c1csc(Nc2cccc(Cl)c2C)n1	46.8
COc1ccc(-n2nc(C(=O)NCC(=O)Nc3ccc(OC)c(OC)c3)c3ccccc3c2=O)cc1	86.5
O=C(Nc1nc(-c2ccccc2)cs1)c1nn(-c2ccccc2)c(=O)c2ccccc12	43.1
COc1ccc(-n2nc(C(=O)NCC(=O)Nc3cccc(OC)c3)c3ccccc3c2=O)cc1	27.5
Cc1cc(NC(=O)c2ccccc2)n(-c2nc3ccccc3[nH]2)n1	-1.45
Cc1nc(NC(=O)c2ccccc2)sc1-c1csc(Nc2ccccc2)n1	87.7
Cc1ccc(Cl)cc1Nc1nc(-c2sc(NC(=O)c3ccco3)nc2C)cs1	85.8
Cc1cc(NC(=O)c2ccccc2C)n(-c2nc3ccccc3[nH]2)n1	76.4
O=C(Nc1nccs1)c1nn(-c2ccccc2)c(=O)c2ccccc12	56.2
Cc1cc(NC(=O)c2cccc(C)c2C)n(-c2nc3ccccc3[nH]2)n1	54.6
Cc1cc(NC(=O)c2ccccc2C(F)(F)F)n(-c2nc3ccccc3[nH]2)n1	95.1
CCCn1nc(C(=O)Nc2nc3ccccc3s2)c2ccccc2c1=O	44.3
CCn1cc(C(=O)NCc2ccco2)c(=O)c2cc(S(=O)(=O)N3CCCC3)ccc21	48.4
COc1ccccc1Nc1nc(-c2sc(NC(=O)c3ccco3)nc2C)cs1	76.4
COc1ccc(-n2nc(C(=O)NCC(=O)Nc3cc(OC)c(OC)c(OC)c3)c3ccccc3c2=O)cc1OC	71.7
